Measurements taken from the supplement of paper PMC10849652.
About 7,900 targets were measured; listed, in parts, are those with a hit and a random draw of the rest. About 0.6% of all pairs of compound and target were hits. A number with no mark means an inactive call.

Compound: COc1cc(C(=O)O)ccc1NC(=O)[C@@H]1N[C@@H](CC(C)(C)C)[C@](C#N)(c2ccc(Cl)cc2F)[C@H]1c1cccc(Cl)c1F [idasanutlin]
Assay: log2 fold change, soluble protein after heating vs DMSO (PISA); higher = thermal stabilisation; K562 cells, 10 uM, 30 min; active = over 0.2 and 3.5 SD of the protein, either way, in both replicates (recomputed)
In short: (§1)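 Soluble protein was defined as the supernatant after 21,000xg for 90 min. It came from K562 cells at 2×10^6 cells/mL given 10 μM compound for 30 min, heated in aliquots for 3 min across 48°C-58°C, pooled, and extracted in PBS with 0.5% NP-40 at 4°C, and was quantified by TMTpro 16plex LC-MS/MS with equalised channel sums. Thermal stability against control samples, from duplicates, is reported as log2 fold change.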

Chain of UniProt Q8NEZ4 (Q8NEZ4 whole entry, looked up): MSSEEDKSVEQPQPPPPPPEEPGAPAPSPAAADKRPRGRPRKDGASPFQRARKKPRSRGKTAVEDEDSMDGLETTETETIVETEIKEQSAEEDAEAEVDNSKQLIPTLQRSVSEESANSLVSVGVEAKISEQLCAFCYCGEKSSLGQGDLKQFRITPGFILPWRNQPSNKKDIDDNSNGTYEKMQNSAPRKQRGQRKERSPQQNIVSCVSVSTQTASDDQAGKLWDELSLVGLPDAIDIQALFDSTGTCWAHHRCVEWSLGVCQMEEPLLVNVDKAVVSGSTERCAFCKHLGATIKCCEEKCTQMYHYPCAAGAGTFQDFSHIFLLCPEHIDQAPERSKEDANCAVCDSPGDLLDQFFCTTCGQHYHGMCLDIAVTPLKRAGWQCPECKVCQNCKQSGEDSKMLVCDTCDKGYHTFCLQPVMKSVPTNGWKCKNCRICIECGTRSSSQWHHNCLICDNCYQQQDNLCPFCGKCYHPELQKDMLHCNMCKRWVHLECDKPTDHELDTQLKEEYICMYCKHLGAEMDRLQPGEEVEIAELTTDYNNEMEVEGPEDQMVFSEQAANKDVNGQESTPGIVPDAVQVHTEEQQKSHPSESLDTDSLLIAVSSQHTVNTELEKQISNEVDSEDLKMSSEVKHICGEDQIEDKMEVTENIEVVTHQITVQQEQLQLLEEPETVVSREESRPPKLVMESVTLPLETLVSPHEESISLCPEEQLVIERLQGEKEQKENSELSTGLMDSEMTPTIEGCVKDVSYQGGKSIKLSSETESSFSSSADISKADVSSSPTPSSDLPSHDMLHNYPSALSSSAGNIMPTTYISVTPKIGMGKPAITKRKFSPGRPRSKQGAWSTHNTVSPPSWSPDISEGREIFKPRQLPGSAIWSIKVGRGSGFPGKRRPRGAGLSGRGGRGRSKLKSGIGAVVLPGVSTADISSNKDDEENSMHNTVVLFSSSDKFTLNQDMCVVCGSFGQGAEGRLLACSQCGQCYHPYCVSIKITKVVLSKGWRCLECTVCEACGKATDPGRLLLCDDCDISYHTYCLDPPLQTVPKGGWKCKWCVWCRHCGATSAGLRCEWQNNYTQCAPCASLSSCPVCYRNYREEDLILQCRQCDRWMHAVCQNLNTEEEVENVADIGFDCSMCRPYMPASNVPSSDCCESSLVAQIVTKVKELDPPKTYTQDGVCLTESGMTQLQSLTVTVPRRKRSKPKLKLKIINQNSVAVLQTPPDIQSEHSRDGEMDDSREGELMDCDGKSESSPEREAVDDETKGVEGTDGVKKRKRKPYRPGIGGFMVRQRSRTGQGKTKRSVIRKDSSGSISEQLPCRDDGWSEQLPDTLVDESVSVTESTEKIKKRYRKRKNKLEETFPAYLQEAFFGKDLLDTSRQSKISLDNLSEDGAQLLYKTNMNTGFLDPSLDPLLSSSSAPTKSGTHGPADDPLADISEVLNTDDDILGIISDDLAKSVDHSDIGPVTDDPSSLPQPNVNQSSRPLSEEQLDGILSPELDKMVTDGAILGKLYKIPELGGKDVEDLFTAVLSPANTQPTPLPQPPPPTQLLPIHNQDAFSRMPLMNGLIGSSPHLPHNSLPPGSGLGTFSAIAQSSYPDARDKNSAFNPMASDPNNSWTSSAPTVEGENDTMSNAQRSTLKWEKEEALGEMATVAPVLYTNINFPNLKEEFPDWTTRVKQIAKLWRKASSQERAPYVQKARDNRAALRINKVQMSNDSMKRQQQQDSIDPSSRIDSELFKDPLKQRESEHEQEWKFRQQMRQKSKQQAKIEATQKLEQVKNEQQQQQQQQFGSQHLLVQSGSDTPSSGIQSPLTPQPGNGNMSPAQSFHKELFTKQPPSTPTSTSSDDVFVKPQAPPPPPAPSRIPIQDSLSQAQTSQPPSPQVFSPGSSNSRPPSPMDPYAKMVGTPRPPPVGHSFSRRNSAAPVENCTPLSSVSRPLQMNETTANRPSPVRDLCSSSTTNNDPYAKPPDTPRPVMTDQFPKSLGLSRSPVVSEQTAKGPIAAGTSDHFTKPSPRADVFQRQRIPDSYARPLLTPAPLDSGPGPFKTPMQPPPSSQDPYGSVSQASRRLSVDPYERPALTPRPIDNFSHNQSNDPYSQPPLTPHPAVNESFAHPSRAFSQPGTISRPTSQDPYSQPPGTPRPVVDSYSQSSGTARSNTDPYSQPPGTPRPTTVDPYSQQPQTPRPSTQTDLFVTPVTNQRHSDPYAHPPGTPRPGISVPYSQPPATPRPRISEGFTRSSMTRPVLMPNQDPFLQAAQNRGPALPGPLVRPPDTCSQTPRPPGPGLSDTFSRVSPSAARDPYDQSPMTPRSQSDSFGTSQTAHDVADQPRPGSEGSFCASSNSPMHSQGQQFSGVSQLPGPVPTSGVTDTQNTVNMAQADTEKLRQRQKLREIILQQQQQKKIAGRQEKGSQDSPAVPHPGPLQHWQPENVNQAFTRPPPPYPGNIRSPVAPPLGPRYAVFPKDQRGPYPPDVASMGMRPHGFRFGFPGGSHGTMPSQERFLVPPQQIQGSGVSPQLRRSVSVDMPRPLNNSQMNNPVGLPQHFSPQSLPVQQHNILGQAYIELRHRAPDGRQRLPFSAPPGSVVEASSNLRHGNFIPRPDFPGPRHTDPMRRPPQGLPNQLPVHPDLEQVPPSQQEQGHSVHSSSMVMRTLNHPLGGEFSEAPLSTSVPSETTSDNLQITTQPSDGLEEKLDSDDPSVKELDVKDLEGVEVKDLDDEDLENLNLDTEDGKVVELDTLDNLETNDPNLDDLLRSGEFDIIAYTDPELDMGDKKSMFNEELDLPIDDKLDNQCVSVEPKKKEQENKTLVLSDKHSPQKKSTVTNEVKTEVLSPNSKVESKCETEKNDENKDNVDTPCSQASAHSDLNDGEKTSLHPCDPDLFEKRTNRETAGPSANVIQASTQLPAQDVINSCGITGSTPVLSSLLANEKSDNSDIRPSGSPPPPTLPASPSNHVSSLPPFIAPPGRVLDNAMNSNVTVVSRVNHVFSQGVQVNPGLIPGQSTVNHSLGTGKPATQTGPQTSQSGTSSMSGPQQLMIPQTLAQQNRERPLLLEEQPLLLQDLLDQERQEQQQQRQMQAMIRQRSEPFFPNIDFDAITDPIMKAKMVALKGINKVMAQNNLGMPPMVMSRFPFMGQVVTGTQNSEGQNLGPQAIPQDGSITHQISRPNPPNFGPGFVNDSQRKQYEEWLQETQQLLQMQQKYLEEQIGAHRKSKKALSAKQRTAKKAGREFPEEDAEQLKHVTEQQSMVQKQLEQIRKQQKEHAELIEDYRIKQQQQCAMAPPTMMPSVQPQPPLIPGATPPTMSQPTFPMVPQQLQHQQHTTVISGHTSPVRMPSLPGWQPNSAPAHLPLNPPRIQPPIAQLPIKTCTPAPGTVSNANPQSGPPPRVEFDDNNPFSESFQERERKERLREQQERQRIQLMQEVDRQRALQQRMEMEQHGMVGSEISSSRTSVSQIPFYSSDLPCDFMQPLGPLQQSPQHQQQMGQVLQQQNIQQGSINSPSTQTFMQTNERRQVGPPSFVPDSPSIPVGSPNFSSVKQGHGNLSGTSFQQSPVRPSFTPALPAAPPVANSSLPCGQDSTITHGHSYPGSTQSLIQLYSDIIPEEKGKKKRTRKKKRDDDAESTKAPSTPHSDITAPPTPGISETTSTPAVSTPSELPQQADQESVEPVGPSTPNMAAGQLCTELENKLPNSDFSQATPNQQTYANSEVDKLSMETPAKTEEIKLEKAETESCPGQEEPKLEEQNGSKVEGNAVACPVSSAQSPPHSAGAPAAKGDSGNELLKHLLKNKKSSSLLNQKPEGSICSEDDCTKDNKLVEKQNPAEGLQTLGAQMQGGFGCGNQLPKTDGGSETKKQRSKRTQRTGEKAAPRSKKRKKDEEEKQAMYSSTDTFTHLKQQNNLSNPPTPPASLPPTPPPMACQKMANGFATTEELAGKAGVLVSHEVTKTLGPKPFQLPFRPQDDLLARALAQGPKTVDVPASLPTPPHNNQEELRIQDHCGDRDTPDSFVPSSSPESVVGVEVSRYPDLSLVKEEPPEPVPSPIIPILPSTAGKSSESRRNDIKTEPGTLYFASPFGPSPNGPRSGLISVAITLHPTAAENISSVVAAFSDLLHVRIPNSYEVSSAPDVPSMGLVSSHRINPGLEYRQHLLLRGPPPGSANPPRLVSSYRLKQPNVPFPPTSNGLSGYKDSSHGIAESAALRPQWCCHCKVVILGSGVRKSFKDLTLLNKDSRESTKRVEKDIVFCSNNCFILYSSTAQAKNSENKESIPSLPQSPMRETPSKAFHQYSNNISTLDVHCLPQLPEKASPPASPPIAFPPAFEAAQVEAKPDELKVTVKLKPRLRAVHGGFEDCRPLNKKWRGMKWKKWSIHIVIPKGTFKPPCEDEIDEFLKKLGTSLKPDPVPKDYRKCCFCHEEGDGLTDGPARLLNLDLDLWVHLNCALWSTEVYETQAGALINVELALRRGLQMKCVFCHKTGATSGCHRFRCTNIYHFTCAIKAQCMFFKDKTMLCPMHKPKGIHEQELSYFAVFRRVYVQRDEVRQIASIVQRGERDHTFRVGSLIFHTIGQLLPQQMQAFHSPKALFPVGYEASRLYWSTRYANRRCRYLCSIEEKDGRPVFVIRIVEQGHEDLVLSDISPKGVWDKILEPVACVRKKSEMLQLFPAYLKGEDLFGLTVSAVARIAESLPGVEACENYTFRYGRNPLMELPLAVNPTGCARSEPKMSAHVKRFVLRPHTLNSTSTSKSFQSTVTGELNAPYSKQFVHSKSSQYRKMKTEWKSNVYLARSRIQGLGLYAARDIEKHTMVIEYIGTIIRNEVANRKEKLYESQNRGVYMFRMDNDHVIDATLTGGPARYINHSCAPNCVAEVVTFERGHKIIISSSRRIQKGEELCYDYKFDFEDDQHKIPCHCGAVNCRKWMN
Chain of UniProt Q9BQD3 (Q9BQD3 whole entry, looked up): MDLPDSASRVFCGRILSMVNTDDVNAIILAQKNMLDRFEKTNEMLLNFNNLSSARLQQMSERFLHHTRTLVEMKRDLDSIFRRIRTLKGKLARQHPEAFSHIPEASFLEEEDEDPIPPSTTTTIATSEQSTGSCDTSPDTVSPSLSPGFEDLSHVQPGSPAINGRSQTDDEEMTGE

Target	log2 fold change
ITM2C (UniProt Q9NQX7)	-0.061
MGRN1 isoform 2 (UniProt O60291)	-0.108
MFSD12 isoform 3 (UniProt Q6NUT3)	-0.097
IGFBP6 (UniProt P24592)	0.776 (active)
MAP4 isoform 5 (UniProt P27816)	-0.025
MAPRE3 isoform 2 (UniProt Q9UPY8)	0.155
LRRFIP1 isoform 4 (UniProt Q32MZ4)	0.108
MED29 (UniProt Q9NX70)	0.1
KLHL18 (UniProt O94889)	-0.048
KMT2C isoform 3 (UniProt Q8NEZ4)	0.012
LEPROT (UniProt O15243)	0.31
IPP (UniProt Q9Y573)	0.051
MAGED1 isoform 2 (UniProt Q9Y5V3)	0.054
LMBRD1 (UniProt Q9NUN5)	0.102
LPIN3 isoform 2 (UniProt Q9BQK8)	-0.075
LRRCC1 (UniProt Q9C099)	-0.069
KIF13A isoform 4 (UniProt Q9H1H9)	-0.081
KIZ (UniProt Q2M2Z5)	-0.019
MAGEA8 (UniProt P43361)	0.002
IP6K1 (UniProt Q92551)	-0.044
KXD1 (UniProt Q9BQD3)	-0.021
MFAP3 (UniProt P55082)	0.192
MFSD1 isoform 6 (UniProt Q9H3U5)	-0.01
MAPK7 (UniProt Q13164)	0.003

Compound: COc1cc(Nc2ncc3c(n2)-c2ccc(Cl)cc2C(c2c(F)cccc2OC)=NC3)ccc1C(=O)O [alisertib]
Assay: as above
In short: as §1

Target	log2 fold change
MAP4 isoform 5 (UniProt P27816)	0.143
MED29 (UniProt Q9NX70)	-0.571
KLHL18 (UniProt O94889)	-0.068
LIN52 (UniProt Q52LA3)	-0.924 (active)
MCOLN3 (UniProt Q8TDD5)	0.058
LOX (UniProt P28300)	-0.111
KMT2C isoform 3 (UniProt Q8NEZ4)	-0.028
LEPROT (UniProt O15243)	-0.027
LMBRD1 (UniProt Q9NUN5)	-0.022
LSR isoform 3 (UniProt Q86X29)	-0.011
LPIN3 isoform 2 (UniProt Q9BQK8)	0.022
LAPTM4B (UniProt Q86VI4)	-0.027
KIF1B isoform 3 (UniProt O60333)	0.251
ING5 (UniProt Q8WYH8)	0.003
IKZF1 isoform 2 (UniProt Q13422)	0.079
IP6K1 (UniProt Q92551)	0.042
KXD1 (UniProt Q9BQD3)	-0.019
MFSD1 isoform 6 (UniProt Q9H3U5)	-0.035
